Experiment [1] can be described thus: yeast TOR pathway RPL19A-GFP modulators, primary screen, cell-based, S. cerevisiae, multiplex flow cytometry (AID 1862; in the data active = percent of DMSO control GFP below about 86%;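 also: lower values mimic rapamycin by blocking the RPL19A rise seen in DMSO cells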). Particulars: S. cerevisiae RPL19A-GFP strain, flow cytometry fluorescence, 3 h; at 10 µM; stronger effect = lower value.
A short description of experiment [2]: modulators of MEP2-GFP levels in yeast, primary screen, S. cerevisiae, multiplex flow cytometry (AID 1867;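 active = GFP response, as percent of the DMSO control, above the screen-wide mean plus 3 SD, about 139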;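 also: median GFP channel fluorescence of barcode-gated MEP2-GFP cells measured by flow cytometry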). Particulars: S. cerevisiae MEP2-GFP strain, 3 h, at 10 µM, stronger effect = higher value, 100% means same as DMSO wells.
Experiment [3] is described as follows: modulators of CIT2-GFP expression in yeast, primary screen, S. cerevisiae, GFP fusion, multiplex flow cytometry (AID 1870).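 Also: barcoded CIT2-GFP strain pooled with four other GFP strains with rapamycin as positive control; median GFP fluorescence per well over plate mean of DMSO wells so 100% = DMSO.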 Particulars: 3 h, at 10 µM, stronger effect = higher value.
Experiment [4] in a line: modulators of LAP4-GFP expression in yeast, primary screen, S. cerevisiae, multiplex flow cytometry (AID 1873;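 active = GFP signal, as percent of the solvent control, above the screen mean plus 3 SD, about 149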). Particulars: 3 h, at 10 µM, stronger effect = higher value.
Experiment [5] in a line: modulators of AGP1-GFP expression in yeast TOR pathway, primary screen, cell-based, multiplex flow cytometry, S. cerevisiae (AID 1887;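 active = GFP signal above the screen-wide mean plus 3 SD, that is over about 124.5% of the solvent control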;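 also: AGP1-GFP fusion strain of S. cerevisiae within a five-strain barcoded multiplex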). Particulars: 3 h, at 10 µM, stronger effect = higher value.
Experiment [6] in a line: inhibitors of CD8+ T cell-vesicle binding, pilot screen, LFA-1/ICAM-1 modulator project, MLPCN validation set, flow cytometry (AID 2523;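 active = response below a set limit, under 55% cells CD8-positive and vesicle-bound, and CD8 cells' 90th-percentile brightness under 279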;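 as to vesicle binding response: mean PE anti-B7-1 fluorescence of CD8+ cells relative to row control; 100% = QL9-loaded vesicles with DMSO vehicle in the same plate row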). Particulars: 2C mouse CD8+ T cells, at 7 µM, stronger effect = lower value; double positive events: measured here: CD8+/vesicle+ event percentage.
The target in experiment [7] is Integrin beta-1 (Homo sapiens) + Integrin alpha-4 (Homo sapiens) (UniProt P13612+P05556). In words: inhibition of HUTS-21 binding to VLA-4, pilot screen, VLA-4 allosteric modulator project, U937 cells, HUTS-21 mAb, flow cytometry, validation set (AID 2674;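 active = inhibition above 50%, about 3 SD of the validation set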;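 also: antibody binding induced by the VLA-4 ligand LDV present at three times its Kd; 0% = LDV ligand with antibody and no compound and 100% = antibody without LDV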). The note with it: HUTS-21 LIBS mAb binding, at 6.7 µM, stronger effect = higher value, binding induced by LDV ligand.
Integrin beta-1 (Homo sapiens) + Integrin alpha-4 (Homo sapiens), sequence (P05556 whole entry, looked up): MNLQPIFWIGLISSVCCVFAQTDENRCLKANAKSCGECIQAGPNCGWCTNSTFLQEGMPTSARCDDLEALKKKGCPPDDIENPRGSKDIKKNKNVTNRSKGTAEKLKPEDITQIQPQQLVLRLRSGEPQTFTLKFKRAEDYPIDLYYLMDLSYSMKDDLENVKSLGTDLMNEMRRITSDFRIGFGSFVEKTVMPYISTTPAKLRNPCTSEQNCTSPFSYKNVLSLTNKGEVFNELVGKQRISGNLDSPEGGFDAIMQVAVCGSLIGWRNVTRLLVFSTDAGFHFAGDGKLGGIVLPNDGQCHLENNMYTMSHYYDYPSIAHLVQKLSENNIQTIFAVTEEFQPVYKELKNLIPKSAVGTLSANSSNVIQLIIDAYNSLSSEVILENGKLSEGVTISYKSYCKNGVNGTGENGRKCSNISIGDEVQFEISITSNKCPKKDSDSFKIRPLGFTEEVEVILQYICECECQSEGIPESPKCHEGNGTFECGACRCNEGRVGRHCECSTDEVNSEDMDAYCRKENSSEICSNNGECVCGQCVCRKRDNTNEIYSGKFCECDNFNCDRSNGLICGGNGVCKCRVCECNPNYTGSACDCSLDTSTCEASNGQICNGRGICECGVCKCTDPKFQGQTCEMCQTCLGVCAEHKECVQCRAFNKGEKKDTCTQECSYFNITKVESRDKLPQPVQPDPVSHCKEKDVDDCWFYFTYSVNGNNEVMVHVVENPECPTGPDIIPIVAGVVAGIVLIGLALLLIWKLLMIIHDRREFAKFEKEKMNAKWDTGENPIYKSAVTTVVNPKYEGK
Integrin beta-1 (Homo sapiens) + Integrin alpha-4 (Homo sapiens), sequence (P13612 whole entry, looked up): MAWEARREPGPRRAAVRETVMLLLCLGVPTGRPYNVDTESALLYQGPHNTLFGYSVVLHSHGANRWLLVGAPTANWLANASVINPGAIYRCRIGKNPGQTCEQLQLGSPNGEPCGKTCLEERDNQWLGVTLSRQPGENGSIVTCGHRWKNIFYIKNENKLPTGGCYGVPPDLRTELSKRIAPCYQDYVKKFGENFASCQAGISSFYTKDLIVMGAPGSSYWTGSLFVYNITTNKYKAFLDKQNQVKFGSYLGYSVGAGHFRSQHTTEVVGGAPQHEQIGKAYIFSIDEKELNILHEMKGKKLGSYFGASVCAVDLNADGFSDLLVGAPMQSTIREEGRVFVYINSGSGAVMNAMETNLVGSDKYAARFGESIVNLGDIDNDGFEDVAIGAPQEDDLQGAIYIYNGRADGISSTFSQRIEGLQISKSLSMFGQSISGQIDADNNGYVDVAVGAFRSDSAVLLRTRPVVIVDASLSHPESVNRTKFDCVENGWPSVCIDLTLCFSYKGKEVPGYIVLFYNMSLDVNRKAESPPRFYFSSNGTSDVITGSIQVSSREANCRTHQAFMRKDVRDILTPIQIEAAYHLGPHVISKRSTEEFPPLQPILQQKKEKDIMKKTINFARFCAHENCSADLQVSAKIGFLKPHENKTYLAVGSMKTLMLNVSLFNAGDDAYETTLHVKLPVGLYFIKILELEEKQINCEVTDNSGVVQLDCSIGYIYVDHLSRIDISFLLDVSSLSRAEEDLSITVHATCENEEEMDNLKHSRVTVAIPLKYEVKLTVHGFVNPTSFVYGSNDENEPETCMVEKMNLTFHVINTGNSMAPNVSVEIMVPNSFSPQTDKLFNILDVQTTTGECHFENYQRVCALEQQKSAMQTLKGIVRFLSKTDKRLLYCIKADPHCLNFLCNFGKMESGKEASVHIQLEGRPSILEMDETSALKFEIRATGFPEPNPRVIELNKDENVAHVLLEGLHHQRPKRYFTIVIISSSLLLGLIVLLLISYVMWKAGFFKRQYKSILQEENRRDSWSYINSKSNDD
Experiment [8] is described as follows: superoxide lowering in aged yeast cells, pilot screen, validation compound set (AID 2706;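 active = superoxide response below 65% of plate, a cut near 3 SD across the whole screen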;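 also: yeast exposed to compound for one week at 30 degrees C before staining; 100% = mean of all compound wells on the same plate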). Particulars: S. cerevisiae aging, superoxide DHE fluorescence; at 10 µM; stronger effect = lower value.
In experiment [9] the target is Beta-adrenergic receptor kinase 1 (Homo sapiens) (UniProt P25098). Put plainly: GRK2 binders displacing RNA aptamer, biochemical, validation, human GRK2, bead flow cytometry (AID 488806;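 active = aptamer binding inhibition above 30%, about 3 SD of noise from non-fluorescent compounds; inactive = inhibition at or below 30%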). Particulars: bead-bound GRK2, FAM-aptamer displacement, at 10 µM, stronger effect = higher value.
Beta-adrenergic receptor kinase 1 (Homo sapiens), sequence (P25098 whole entry, looked up): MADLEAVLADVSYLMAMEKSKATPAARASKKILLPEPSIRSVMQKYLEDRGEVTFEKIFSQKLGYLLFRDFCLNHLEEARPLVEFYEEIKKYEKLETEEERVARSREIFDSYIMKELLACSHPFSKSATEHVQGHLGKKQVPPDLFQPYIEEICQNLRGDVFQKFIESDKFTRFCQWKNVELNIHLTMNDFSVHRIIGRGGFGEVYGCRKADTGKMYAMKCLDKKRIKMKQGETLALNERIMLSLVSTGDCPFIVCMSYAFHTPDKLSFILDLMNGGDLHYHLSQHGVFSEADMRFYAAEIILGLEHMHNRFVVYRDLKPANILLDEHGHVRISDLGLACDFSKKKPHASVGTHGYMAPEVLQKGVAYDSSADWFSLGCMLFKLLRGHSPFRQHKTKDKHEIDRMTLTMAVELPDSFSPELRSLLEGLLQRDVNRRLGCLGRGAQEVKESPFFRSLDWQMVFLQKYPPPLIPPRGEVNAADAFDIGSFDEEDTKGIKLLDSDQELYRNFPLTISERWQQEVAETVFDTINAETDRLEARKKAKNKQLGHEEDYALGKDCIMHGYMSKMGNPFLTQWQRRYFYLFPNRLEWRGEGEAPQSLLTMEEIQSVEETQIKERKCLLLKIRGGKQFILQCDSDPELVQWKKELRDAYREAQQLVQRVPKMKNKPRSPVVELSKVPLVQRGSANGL
For experiment [10], the target named is Beta-2 adrenergic receptor (Homo sapiens) (UniProt P07550). Put plainly: beta2AR agonists driving receptor internalization, pilot screen, cell-based, FAP fluorogen, flow cytometry, validation set (AID 504459;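 active = percent response above 42, roughly 3 SD of non-fluorescent test compounds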;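 also: agonist-driven loss of surface beta2AR via internalization measured by FAP dye flow cytometry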). The note with it: Am2.2-beta2AR cells, FAP surface receptor flow cytometry; at 10 µM; stronger effect = higher value.
Beta-2 adrenergic receptor (Homo sapiens), sequence (P07550 whole entry, looked up): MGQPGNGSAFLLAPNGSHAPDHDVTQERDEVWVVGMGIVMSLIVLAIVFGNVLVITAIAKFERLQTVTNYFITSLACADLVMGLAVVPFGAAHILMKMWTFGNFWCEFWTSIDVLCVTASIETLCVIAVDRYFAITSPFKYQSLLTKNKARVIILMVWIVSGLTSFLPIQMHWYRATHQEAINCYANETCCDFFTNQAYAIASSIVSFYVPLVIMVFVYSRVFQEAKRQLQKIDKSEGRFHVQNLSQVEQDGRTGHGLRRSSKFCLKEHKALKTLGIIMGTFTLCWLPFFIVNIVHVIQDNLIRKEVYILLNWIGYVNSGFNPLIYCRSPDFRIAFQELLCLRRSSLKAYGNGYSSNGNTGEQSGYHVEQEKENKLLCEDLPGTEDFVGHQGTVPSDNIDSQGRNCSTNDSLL
The target of experiment [11] is AP-2 complex subunit beta (Homo sapiens) (UniProt P63010). In words: inhibitors of arrestin peptide binding to AP2, pilot screen, biochemical, validation set, GST-AP2 beads, flow cytometry (AID 504541;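 active = inhibition above 54%, about 3 SD of non-fluorescent compounds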;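 also: AP2 carries R879A mutation and is captured from E. coli lysate; bead-bound FITC arrestin peptide fluorescence measuring arrestin peptide binding to AP2; 0% = DMSO wells and 100% = excess unlabeled arrestin peptide control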). The note with it: FITC arrestin peptide, at 10 µM, stronger effect = higher value, AP2 beta2 appendage fragment, R879A mutant.
AP-2 complex subunit beta (Homo sapiens), sequence (P63010 whole entry, looked up, the tested form may be a part, one chain of several): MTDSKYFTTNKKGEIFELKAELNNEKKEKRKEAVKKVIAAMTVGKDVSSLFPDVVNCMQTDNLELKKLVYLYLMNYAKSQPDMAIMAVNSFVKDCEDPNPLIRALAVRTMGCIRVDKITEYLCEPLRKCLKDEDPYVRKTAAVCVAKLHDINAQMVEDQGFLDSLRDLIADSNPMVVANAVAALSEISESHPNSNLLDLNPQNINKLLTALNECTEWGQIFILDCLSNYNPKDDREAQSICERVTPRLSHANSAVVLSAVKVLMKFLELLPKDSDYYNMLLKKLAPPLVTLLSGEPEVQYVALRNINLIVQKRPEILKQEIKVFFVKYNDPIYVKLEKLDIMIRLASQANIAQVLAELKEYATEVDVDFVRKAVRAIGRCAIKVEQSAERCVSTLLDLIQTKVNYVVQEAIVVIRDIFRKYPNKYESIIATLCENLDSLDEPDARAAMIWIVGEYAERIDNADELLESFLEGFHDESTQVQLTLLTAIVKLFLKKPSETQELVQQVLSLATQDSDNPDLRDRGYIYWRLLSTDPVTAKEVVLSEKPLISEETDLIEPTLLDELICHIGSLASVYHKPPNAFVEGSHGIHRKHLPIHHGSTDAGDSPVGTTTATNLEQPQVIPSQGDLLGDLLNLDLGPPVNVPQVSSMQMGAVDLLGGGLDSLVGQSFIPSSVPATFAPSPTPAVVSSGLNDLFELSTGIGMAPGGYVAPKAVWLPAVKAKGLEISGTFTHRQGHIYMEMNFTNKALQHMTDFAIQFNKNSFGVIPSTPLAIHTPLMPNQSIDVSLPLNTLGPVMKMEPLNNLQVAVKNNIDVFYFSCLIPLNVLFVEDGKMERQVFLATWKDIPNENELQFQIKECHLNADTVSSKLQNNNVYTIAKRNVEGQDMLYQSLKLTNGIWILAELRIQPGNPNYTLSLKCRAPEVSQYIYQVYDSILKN
The nature of experiment [12]: yeast V-ATPase proton transport modulators, S. cerevisiae, pHLuorin, HTS validation (AID 504600; in the data active = response above about 15%;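 also: plate controls were DMSO for no effect and reference compound for full effect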). Particulars: S. cerevisiae pHLuorin cytosolic pH, at 10 µM, stronger effect = higher value.
The subject of experiment [13] is anti-desmoglein-3 scFv antibody binding to human DSG3. Put plainly: inhibitors of anti-DSG3 scFv binding to DSG3, pilot screen, biochemical, validation compound set, bead-based, flow cytometry (AID 588368;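 active = binding below the plate cutoff, the plate median minus 3 SD, with a reading above zero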;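 also: signal is the median channel fluorescence of bead-bound GFP antibody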). Particulars: Protein G beads, DSG3-Fc, scFv-GFP binding, at 10 µM, stronger effect = lower value.
Experiment [14] is described as follows: inhibitors of fungal efflux pumps CDR1, CDR2, MDR1, pilot screen, validation compound set, multiplex, phenotypic (AID 588506;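 active = efflux inhibition above 0.42, the validation set average plus 4 SD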;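 also: Nile Red retained in cells so higher fluorescence means more efflux inhibition; 0 = negative control wells and 1 = enniatin B 25 µM full block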). Particulars: S. cerevisiae pump-expressing triplex, Nile Red efflux flow cytometry; at 10 µM; stronger effect = higher value; the pumps come from Candida albicans.
The target of experiment [15] is ATP-binding cassette sub-family B member 6 (Homo sapiens) (UniProt Q9NP58). In words: ABCB6 transporter inhibitors, pilot screen, K562-ABCB6 cells, flow cytometry, validation set (AID 588550;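 active = inhibition above the screen-wide mean plus 3 SD, about 51%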;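 also: 0% = DMSO wells and 100% = benzethonium chloride 70 µM positive control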). The note with it: K562-ABCB6 porphyrin accumulation, 1 h, at 10 µM, stronger effect = higher value.
ATP-binding cassette sub-family B member 6 (Homo sapiens), sequence (Q9NP58 whole entry, looked up): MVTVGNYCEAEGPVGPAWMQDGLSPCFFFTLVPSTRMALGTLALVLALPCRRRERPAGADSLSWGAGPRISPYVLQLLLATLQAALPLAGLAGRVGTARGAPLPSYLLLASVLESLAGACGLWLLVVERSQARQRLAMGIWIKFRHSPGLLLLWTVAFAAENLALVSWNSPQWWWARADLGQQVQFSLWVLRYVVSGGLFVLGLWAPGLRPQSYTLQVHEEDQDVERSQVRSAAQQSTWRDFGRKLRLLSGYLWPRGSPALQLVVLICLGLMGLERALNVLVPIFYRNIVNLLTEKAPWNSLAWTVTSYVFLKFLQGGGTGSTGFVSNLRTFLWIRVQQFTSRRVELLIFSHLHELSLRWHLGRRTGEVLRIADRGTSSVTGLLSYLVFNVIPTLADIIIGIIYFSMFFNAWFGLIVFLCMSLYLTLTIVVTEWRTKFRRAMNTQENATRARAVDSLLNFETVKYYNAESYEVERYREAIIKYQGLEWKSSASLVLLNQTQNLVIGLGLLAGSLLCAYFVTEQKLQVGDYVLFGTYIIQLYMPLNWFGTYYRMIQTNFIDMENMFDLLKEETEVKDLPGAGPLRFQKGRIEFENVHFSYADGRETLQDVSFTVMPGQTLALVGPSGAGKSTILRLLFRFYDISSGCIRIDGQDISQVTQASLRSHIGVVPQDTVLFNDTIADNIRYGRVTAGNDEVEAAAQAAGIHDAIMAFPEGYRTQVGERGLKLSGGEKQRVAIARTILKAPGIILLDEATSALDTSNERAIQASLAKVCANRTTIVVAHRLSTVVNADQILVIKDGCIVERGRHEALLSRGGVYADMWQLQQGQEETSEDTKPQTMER
The nature of experiment [16]: promoters of myeloid differentiation in arrested cells, primary screen, cell-based, GFP/MAC1 double positive, flow cytometry, validation set (AID 588685;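 active = differentiation response of at least 50%, scaled between solvent and reference control, from cells with both markers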;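 also: compound exposure lasts four days before antibody staining and flow analysis; 0% = DMSO wells and 100% = 5 µM fulvestrant positive control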). Particulars: ER-HoxA9 marrow cells, stronger effect = higher value, normalized: vehicle 0, fulvestrant 100.

Results filed as inconclusive are left out. Activity calls are given as the source filed them.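 The calls were made as follows, unless noted: active = percent response above a set limit, the screen-wide mean plus 3 SD (cut at about 130% in these data); inactive = the rest.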

As for `CC(=O)c1cc2c(cc1NC(=O)c1ccco1)OCCO2`, the percent of DMSO control GFP in experiment [1] was 103% (inactive). Also, the GFP response vs DMSO in [2] was 107% (inactive); in experiment [4] it was 120% (inactive). In experiment [3], the percent response of DMSO control is 109% (inactive). Moreover, the GFP response, % of DMSO in experiment [5] is 110% (inactive). In [6], this compound registered a double positive events of 58.2%. The vesicle binding response in experiment [6] was 178% (inactive). Further, the inhibition in experiment [7] is 10.8% (inactive); in experiment [11], -8.68% (inactive); in experiment [15], 2% (inactive). Further, the superoxide response (% of plate) in experiment [8] was 91.9% (inactive). Besides, the aptamer binding inhibition in [9] was 1% (inactive). Further, the response in experiment [10] was -30.9% (inactive); in experiment [12], -7.07% (inactive). In addition, the binding (% of control) in experiment [13] was 99.5% (inactive). Moreover, the efflux inhibition (fraction of control) in experiment [14] is -0.04 (inactive). For the same compound, in experiment [16], the differentiation response was -11.9% (inactive).
`CC1=NN(c2ccccc2)C(=O)C1`: the percent of DMSO control GFP in [1] was 108% (inactive). In addition, the results for the GFP response vs DMSO in experiment [2] and in [4] were 106% (inactive) and 99.1% (inactive), respectively. The percent response of DMSO control in experiment [3] is 109% (inactive). The GFP response, % of DMSO in experiment [5] was 111% (inactive). Further, the double positive events in experiment [6] turned out to be 62.5%. In addition, the vesicle binding response in experiment [6] was 206% (inactive). Moreover, the inhibition in [7] is -14.5% (inactive); in [11] it was -6.32% (inactive); in experiment [15] it was -1% (inactive). Also, in [8], the superoxide response (% of plate) was 91% (inactive). Also, in experiment [9], the aptamer binding inhibition is -3% (inactive). Moreover, the response is 3.52% (inactive) in [10] and 0.56% (inactive) in experiment [12]. Also, in experiment [13], the binding (% of control) was 101% (inactive). In [14], the efflux inhibition (fraction of control) is -0.1 (inactive). For the same compound, in [16], the differentiation response is 2.74% (inactive).
Take `C1CCC(C(CC2CCCCN2)C2CCCCC2)CC1` (stereo not drawn): the percent of DMSO control GFP in [1] was 97.9% (inactive). For the same compound, the values for the GFP response vs DMSO in experiment [2] and in [4] were 107% (inactive) and 130% (inactive), respectively. For the same compound, the percent response of DMSO control in [3] was 101% (inactive). Also, the GFP response, % of DMSO in [5] was 116% (inactive). This compound also had a double positive events in [6] of 62%. Besides, the vesicle binding response in experiment [6] is 170% (inactive). Besides, the figures for the inhibition in experiment [7], in experiment [11] and in experiment [15] were -17.3% (inactive), -6.24% (inactive) and -5% (inactive), respectively. In addition, in experiment [8], the superoxide response (% of plate) is 119% (inactive). The aptamer binding inhibition in experiment [9] is -11% (inactive). For the same compound, the results for the response in [10] and in experiment [12] were 26.4% (inactive) and 2.51% (inactive), respectively. For the same compound, in [13], the binding (% of control) was 109% (inactive). Besides, in experiment [14], the efflux inhibition (fraction of control) was 0.12 (inactive). Besides, the differentiation response in [16] is -5.97% (inactive).
Consider `CCCCCCCCNC(C)C(O)c1ccc(SC(C)C)cc1` (stereo not drawn), for which the percent of DMSO control GFP in experiment [1] was 93.5% (inactive). Besides, the values for the GFP response vs DMSO in [2] and in experiment [4] were 130% (inactive) and 85.3% (inactive), respectively. In addition, in experiment [3], the percent response of DMSO control was 102% (inactive). Besides, in experiment [5], the GFP response, % of DMSO was 92.2% (inactive). In addition, in experiment [6], the double positive events amounted to 38.1%. In addition, the vesicle binding response in experiment [6] is 47.2% (active). Moreover, the inhibition in experiment [7] is -12% (inactive); in experiment [11] it was 15.9% (inactive); in experiment [15], 11% (inactive). Besides, the superoxide response (% of plate) in experiment [8] was 115% (inactive). Besides, in experiment [9], the aptamer binding inhibition is -13% (inactive). Also, the values for the response in experiment [10] and in experiment [12] were 10.9% (inactive) and -2.14% (inactive), respectively. For the same compound, the binding (% of control) in [13] was 109% (inactive). Also, in experiment [14], the efflux inhibition (fraction of control) was -0.17 (inactive). For the same compound, the differentiation response in experiment [16] is 2.46% (inactive).

The record behind these values is PubChem BioAssay.
